High-throughput results as filed in PubChem.
MOR-DOR inv ag – inverse agonist of human OPRM1-OPRD1 heterodimerization; P35372+P41143; cell-based MOR-DOR heterodimer luminescence, inverse agonism; inhibition, % at 9.3 µM; 340,000 compounds, 0.21% hits; AID 504357; in the data active = inhibition above about 22%, passing the limit was not always enough;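 note: 0% = cells with DMSO and 100% = wells without cells with DMSO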
HTR5A ag ctr – HTR5A agonism, opioid heterodimer counter-screen | P47898 | HTR5A agonist assay, luminescence, cell-based | activation, % at 9.3 µM | 340,000 compounds, 0.61% hits | AID 504692; in the data active = activation mostly above about 9.5%, no sharp cut-off; inactive = mostly below about 7.6%;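 note: 0% = cells with vehicle only and 100% = reference agonist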
Target sequence (P47898 whole entry, looked up): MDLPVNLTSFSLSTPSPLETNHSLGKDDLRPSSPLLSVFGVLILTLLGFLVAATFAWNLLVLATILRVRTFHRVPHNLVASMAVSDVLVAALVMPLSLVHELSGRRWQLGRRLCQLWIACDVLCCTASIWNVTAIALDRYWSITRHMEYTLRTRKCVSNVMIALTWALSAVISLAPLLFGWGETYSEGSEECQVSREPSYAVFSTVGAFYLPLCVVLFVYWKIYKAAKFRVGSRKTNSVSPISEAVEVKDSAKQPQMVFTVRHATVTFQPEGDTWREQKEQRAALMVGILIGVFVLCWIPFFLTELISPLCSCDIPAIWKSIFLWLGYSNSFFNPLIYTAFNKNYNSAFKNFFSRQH
HTR5A inv ctr – counter-screen for OPRM1-OPRD1 inverse agonists: human HTR5A inverse agonism; P47898; HTR5A cell line, luminescence; inhibition, % at 9.3 µM; 340,000 compounds, 0.083% hits; in the data active = inhibition mostly above about 23%, no sharp cut-off; inactive = mostly below about 18%;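 note: 0% = cells with DMSO and 100% = no-cell wells with DMSO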
PolyA inh – inhibitors of polyadenylation in S. cerevisiae | activity score, % at 12 µM | 300,000 compounds, 0.02% hits | S. cerevisiae SKY197-pL101 polyadenylation reporter, beta-gal luminescence; efflux-impaired pdr1/pdr3 knockout yeast; score 100 = 6 SD above DMSO;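 active = lowest replicate activity score at least 50, where 100 means six control SD above control mean; inconclusive = lowest score under 50 but half or more replicates reach 50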;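 note: yeast exposed to compound for 9 h at 30 °C; higher score means more reporter readthrough which indicates perturbed polyadenylation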
MOR-DOR ag – agonists of human mu-delta opioid receptor heterodimerization; P35372+P41143; cells, OPRM1-OPRD1 heterodimerization, luminescence; activation, % at 9.3 µM; 340,000 compounds, 0.3% hits;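 note: 0% = vehicle-treated cells and 100% = reference agonist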
NALP1 yeast inh – inhibitors of NALP1 inflammasome in yeast | 280,000 compounds, 0.61% hits | AID 2071 | inhibition, % at 10 µM | S. cerevisiae NALP1/ASC/caspase-1 growth, X-gal OD620, 72 h; in the data active = inhibition mostly above about 24%, no sharp cut-off; inactive = mostly below about 32%
OPRM1-D1 ag cf – OPRM1-OPRD1 heterodimer agonism, confirmation. cells, MOR-DOR heterodimerization, luminescence complementation. activation, % at 9.3 µM. shares compounds with MOR-DOR ag. 830 compounds, 45% hits. AID 504904;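 note: 0% = vehicle-treated cells and 100% = reference agonist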
HTR5A ag counter – HTR5A agonism, opioid heterodimer counter-screen; shares compounds with MOR-DOR ag; HTR5A agonist counterscreen, cell luminescence; activation, % at 9.3 µM; 830 compounds, 8% hits; in the data active = activation above about 17%;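 note: 0% = vehicle-treated cells and 100% = reference agonist response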
The depositor's hits bear a star; i = inactive; ? = inconclusive; / = no result shown. Rows were chosen to be rich in hits. Some 1.6% of all compounds tested hit in one or more screens of this group. Cut-off read from the data, not from the text of the source, unless noted: active = activation above about 18%; inactive = the rest.

SMILES	MOR-DOR inv ag	HTR5A ag ctr	HTR5A inv ctr	PolyA inh	MOR-DOR ag	NALP1 yeast inh	OPRM1-D1 ag cf	HTR5A ag counter
O=C(Cn1ncc2c([nH]c3ccccc32)c1=O)N1CCc2ccccc2C1	-176	-3	-19	13	32*	16	26*	1
COc1cccc(Nc2nc(N)nc(CCl)n2)c1	7	2	-1	-1	-1	32	/	/
Cc1ccc2c(C)c(C(=O)N(Cc3cccs3)C3CCS(=O)(=O)C3)oc2c1 (stereo unspecified)	-282	1	-18	-14	47*	11	75*	3
Clc1cccc(Cl)c1CSc1nnc(-c2ccncc2)s1	-105	2	4	-18	21*	2	8	5
COc1ccccc1OCC(=O)Nc1cccc(-c2nnc(-c3ccco3)o2)c1	11	4	-10	-14	-2	10	/	/
CC1CCCN(C(=O)CNC(=O)c2ccco2)C1 (stereo unspecified)	7	4	-10	0	-2	-2	/	/
CN(C)C(CNC(=O)Nc1cccc(Cl)c1)c1cccnc1 (stereo unspecified)	i	5	-4	5	202*	/	4	-4
COc1ccccc1/C=C/CN1CCNC(=O)C1CC(=O)NCCc1cnccn1 (stereo unspecified)	6	-4	10	3	-1	7	/	/
CCc1ccccc1N(CC(=O)N1CCc2ccccc2C1)S(C)(=O)=O	-2	-1	4	-15	0	4	/	/
O=C(COc1ccc(/C=N/NC(=O)c2cc3ccccc3o2)cc1Br)Nc1ccccc1	-264	4	-57	7	45*	18	41*	15
COc1coc(C(O)CN)cc1=O (stereo unspecified)	-2	-2	-8	10	0	26	/	/
Cc1ccc(-n2cc(CNC(C)c3cnn(C)c3C)c(-c3ccc(F)cc3)n2)cc1 (stereo unspecified)	i	8	-24	8	222*	12	34*	11
Cc1cccn2cc(-c3ccc(NC(=O)Cc4ccccc4)cc3)nc12	-213	17*	-73	-6	39*	5	6	11
COC(=O)CSc1nnc(-c2sc3cc(OC)ccc3c2Cl)n1C	-85	-3	-10	-24	19*	4	1	3
COc1ccc(-n2c3c(cc(C(=O)NNc4ccccc4C)c2=O)C(=O)CC(C)(C)C3)cc1	-470	3	-7	11	99*	18	133*	-1
CC(=O)c1ccc(NC(=O)Nc2ccc3c(c2)N(C)C(=O)CS3)cc1	-293	2	12	-3	50*	8	120*	-1
Cc1c2ccccc2c(C)c2c1ccc1ccccc12	-100	7	-24	/	19*	/	-2	-2
CCc1cccc(CC)c1NC(=S)NCC(c1cccnc1)N(C)C (stereo unspecified)	i	-2	14	20	150*	5	-2	0
COC(=O)c1ccc(-n2nnnc2SCc2nn[nH]n2)cc1	6	1	-27	3	-1	/	/	/
O=S(=O)(N/N=C\c1ccccc1O)c1ccc(Cl)cc1	8	3	-9	14	-2	2	/	/
OCC[C@@H]1C[C@@H](O)[C@H](O)[C@]2(OCCc3ccccc32)O1	12	-1	0	5	-2	29	/	/
Cc1nc2oc3ccccc3c(=O)c2c(=O)n1Cc1ccccc1	9	-6	1	9	-2	2	/	/
Oc1c(C(c2cccs2)N2CCOCC2)sc2ncnn12 (stereo unspecified)	-2	14	-42	-11	0	6	/	/
COc1ccccc1N1CCN(C(=O)c2ccc3c(c2)CCN3S(C)(=O)=O)CC1	6	5	-17	1	-1	10	/	/
COc1cc(C(=O)Nc2nc3ccc(S(C)(=O)=O)cc3s2)cc(OC)c1C	-198	6	-15	3	37*	12	14	9
SMILES	MOR-DOR inv ag	HTR5A ag ctr	HTR5A inv ctr	PolyA inh	MOR-DOR ag	NALP1 yeast inh	OPRM1-D1 ag cf	HTR5A ag counter
COc1cc2ccccc2cc1C(=O)NCC(c1cccs1)N(C)C (stereo unspecified)	-375	-2	5	-1	72*	0	0	6
c1ccc(C2[C@H]3CN(Cc4cccnc4)[C@H](c4ccccc4)C34CC2(c2cccnc2)C4)cc1 (stereo partly specified)	-434	-5	-20	10	80*	/	75*	-4
CCn1c(/C=C/c2c[nH]c3ccccc23)nc2ccccc2c1=O	-26	-2	4	-5	6	4	/	/
Cc1cc2oc(C(=O)N(Cc3ccccc3)C3CCS(=O)(=O)C3)c(C)c2cc1C (stereo unspecified)	-216	6	-7	8	40*	7	21*	-4
C=CCn1c(Cc2cccs2)nnc1SCC(=O)Nc1ccc(OC)c(OC)c1	-16	4	-20	6	3	15	/	/
NC(N)=N/N=C/c1ccc(OCc2ccccc2Cl)cc1	-124	5	-10	0	22*	28*	7	-4
CC(=O)c1ccc(N2CCC(c3cc(-c4ccc(Cl)cc4)n[nH]3)CC2)c([N+](=O)[O-])c1	-15	9	-6	6	3	-2	/	/
COc1ccc(OC)c(NC(=O)c2cc(-c3cc(Cl)ccc3O)n[nH]2)c1	-112	9	-47	0	19*	16	0	12
COc1cccc(CN2CCC(n3nccc3NC(=O)CCCc3ccccc3)CC2)c1O	10	3	17	6	-2	4	/	/
CC(=O)NS(=O)(=O)c1ccc(NC(=O)COc2cccc3c2OC(C)(C)C3)cc1	17	3	-23	-10	-3	/	/	/
CCCCS(=O)(=O)/C=C\C1C2C=CC(C2)C1S(=O)(=O)CCCC (stereo unspecified)	7	-3	7	6	-1	-1	/	/
COc1ccccc1CN1CCCC(CN(CCN(C)C)C(=O)c2ccc(C)cc2)C1 (stereo unspecified)	15	3	-9	-4	-3	6	/	/
Cc1noc(C)c1C(=O)NNc1ccc(C(C)C)cc1	23	0	5	11	-5	-2	/	/
Cc1cc2c(cc1C)CSC(c1c(O)ccc3ccccc13)SC2	-161	-4	5	-7	31*	15	19*	1
Cc1ccc(CSCC(=O)N/N=C/c2sccc2C)cc1	-478	-6	23	-1	89*	8	180*	4
CCC[C@@H](CNC)NC[C@H](Cc1ccccc1)NCCCCc1ccccc1	-27	7	-26	-15	5	13	/	/
